Source: PubChem (National Center for Advancing Translational Sciences (NCATS))
ERK EGF block: qHTS Assay for Inhibitors of the ERK Signaling Pathway using a Homogeneous Screening Assay; Stimulation with EGF; HEK293-V1b, EGF-stimulated phospho-ERK AlphaScreen; Potency, µM (doses to about 11.5 µM), hits mostly inhibitors; actives 0.41% (n = 130,000); AID 1454, 2008; active = well fitted inhibition curve with a large enough effect; note: nearly all actives have a fitted effect of over 55% in size
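Readout: AlphaScreen signal for phosphorylated ERK in lysed HEK293 cells stably expressing V1b. Stimulus 25 nM EGF, 5 min, following 30 min compound exposure. Data scaled to DMSO basal and full EGF activation.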
A number is an active result. This is one part of a sample in which hits are shown more often than they occur.

COc1ccc(-c2nn(-c3ccccc3)cc2/C=N/NC(=S)NC(C)C)cc1OC was read as ERK EGF block inactive.
O=C(CN1CCN(C(=O)c2ccco2)CC1)Nc1cccc([N+](=O)[O-])c1 was read as ERK EGF block inactive.
For Cc1[nH]c2ccccc2c1/C=N/NS(=O)(=O)c1ccccc1 the results were ERK EGF block inactive.
`COCc1ccc(CN2CCc3c([nH]c4ccccc34)C2C(C)(C)C)o1` (stereo not given) gave ERK EGF block inactive.
CN(C)c1ccc(N=Nc2ccccc2C(=O)OCC(=O)NCC2CCCCC2)cc1 was read as ERK EGF block 13µM.
For O=[N+]([O-])c1cccnc1N/N=C/c1ccccc1O the results were ERK EGF block inactive.
For Cc1ccc(C(=O)c2cc3ccccc3o2)cc1[N+](=O)[O-] the results were ERK EGF block 22.4µM.
`Fc1cccc(CSc2ccc3nnc(-c4ccccn4)n3n2)c1` gave ERK EGF block inactive.
CC(=O)Nc1cccc(C(=O)OCC(=O)c2ccccc2Cl)c1 was read as ERK EGF block inactive.
Screening COc1ccccc1-c1cc(=O)c2cc(O)ccc2o1 returned ERK EGF block inactive.
For COCCn1nnnc1C(CC(C)C)N1CCN(c2nc3ccccc3s2)CC1 (stereo not given) the results were ERK EGF block inactive.
Screening CCN(CC)c1ccc(/C=N/N2C(=O)c3ccccc3C2=O)c(O)c1 returned ERK EGF block inactive.
For CC(C)[C@@H](CO)NC(=O)c1ccc2c3n(nc2c1)-c1ccc(Cl)cc1CO3 the results were ERK EGF block inactive.
For COc1cc2c(cc1OC)C(c1cccc(C)c1)CC(=O)N2 (stereo not given) the results were ERK EGF block inactive.
Screening COc1ccc(CCNc2ncnc3c2[nH]c2cc(OC)c(OC)cc23)cc1OC returned ERK EGF block inactive.
Screening CCOc1cc(CNC(CC)CO)ccc1OCC(=O)Nc1cccc(C(F)(F)F)c1 (stereo not given) returned ERK EGF block inactive.
Screening O=C(c1cccc(C(=O)N(c2ccccn2)C2CCCCC2)c1)N(c1ccccn1)C1CCCCC1 returned ERK EGF block inactive.
Nc1nn(-c2ccccc2)c(N)c1N=Nc1ccc2c(c1)OCO2 was read as ERK EGF block inactive.
`COc1cccc2[nH]c3c(N4CCC5(CC4)OCCO5)ncnc3c12` gave ERK EGF block inactive.
`COc1cc2ncnc(NCCc3ccccc3)c2cc1OC` gave ERK EGF block 3.5µM.
`CCN(CC)C(=O)c1cccc2c1C(=O)c1ccccc1-2` gave ERK EGF block inactive.
Screening COc1ccc(C(=O)Oc2cccc(Nc3ncnc4ccccc34)c2)cc1OC returned ERK EGF block 25µM.
`COc1cc(/C=N/Nc2ccccc2[N+](=O)[O-])cc(OC)c1O` gave ERK EGF block inactive.
For COCC(C)Nc1ncnc2c1cnn2-c1ccc(Cl)cc1 (stereo not given) the results were ERK EGF block inactive.
Screening O=C(CNCc1ccncc1)Nc1cc(S(=O)(=O)N2CCCCC2)ccc1Cl returned ERK EGF block inactive.
Screening CCCOc1ncnc2c1[nH]c1ccc(OC)cc12 returned ERK EGF block inactive.
Screening Nc1nc(SCC(=O)Nc2cc(S(=O)(=O)N3CCOCC3)ccc2Cl)n[nH]1 returned ERK EGF block inactive.
For Cc1ccc(C(=O)NCCSCc2ccccc2)cc1[N+](=O)[O-] the results were ERK EGF block inactive.
COc1ccc(Nc2ccc(S(=O)(=O)N3CCCCCC3)cc2[N+](=O)[O-])cc1 was read as ERK EGF block 20µM.
`COc1ccccc1OCc1ccc(C(=O)NCC(C)C)o1` gave ERK EGF block inactive.
For COc1ccc(C(=O)C[n+]2cccc(C)c2C)cc1[N+](=O)[O-] the results were ERK EGF block inactive.
For CC(=O)CSc1ccc(C(=O)O)cn1 the results were ERK EGF block inactive.
`COc1ccc(OC)c(-c2c3cc(O)c(=O)cc-3oc3cc(O)c(O)cc23)c1` gave ERK EGF block 25µM.
Screening CC1CCC(C(C)C)C(OC(=O)C2=C3c4ccccc4S(=O)(=O)N3CC2)C1 (stereo not given) returned ERK EGF block inactive.
`COc1ccc(-c2nc(NC(C)=O)sc2-c2ccccc2)cc1` gave ERK EGF block inactive.
Screening COc1ccc(CCNc2c3ccccc3nc3ccccc23)cc1OC returned ERK EGF block inactive.
For Nc1c2ccccc2nc2ccccc12 the results were ERK EGF block inactive.
`CCN(CC)c1ncnc2scc(C3COc4ccccc4O3)c12` (stereo not given) gave ERK EGF block inactive.
O=C(NCc1ccco1)c1ccc(Cn2c(=S)[nH]c3ccccc3c2=O)cc1 was read as ERK EGF block inactive.
Screening Cn1c(=O)oc2cc(S(=O)(=O)N3CCCC(C(=O)N4CCn5c4nc4ccccc45)C3)ccc21 (stereo not given) returned ERK EGF block inactive.
For COc1ccc(-c2nn(-c3ccccc3)cc2/C=N/N=C(N)N)cc1OC the results were ERK EGF block 25.1µM.
Screening O=C(NCCCl)c1ccc(OCc2ccccc2)cc1Cl returned ERK EGF block inactive.
COc1ccccc1N(CCN1C(=O)c2cccc3cccc(c23)C1=O)C(=O)c1ccncc1 was read as ERK EGF block inactive.
`Cc1ccc(Sc2ccc(CN3CCCCC3)cc2[N+](=O)[O-])cc1` gave ERK EGF block 10µM.
CCc1cccc(C)c1NC(=O)CSc1nc(-c2ccccc2F)nc2nc[nH]c12 was read as ERK EGF block inactive.
COc1ccc(N2C(=O)C(CC(=O)Nc3ccc(F)cc3)N(CCc3ccc(OC)c(OC)c3)C2=O)cc1 (stereo not given) was read as ERK EGF block inactive.
Screening O=C(Cc1cccs1)N/N=C/c1ccco1 returned ERK EGF block inactive.
For Oc1ccc2ccccc2c1CN1CCN(c2ccccc2F)CC1 the results were ERK EGF block inactive.
For Cc1[nH]c2ccccc2c1C(C[N+](=O)[O-])c1cccs1 (stereo not given) the results were ERK EGF block inactive.
For CCc1ccc(OCC(=O)Nc2ncn[nH]2)cc1 the results were ERK EGF block inactive.
`COc1ccc(-c2cc([C@H]3[C@H]4C=CC[C@@H](C)[C@@H]4C(=O)N3Cc3ccccc3)ccc2F)cc1` gave ERK EGF block inactive.
Screening N#Cc1ccc(NC(=O)Nc2ccc(Oc3ccc(NC(=O)Nc4ccc(C#N)cc4)cc3)cc2)cc1 returned ERK EGF block 32µM.
For Cc1[nH]c2ccccc2c1/C=N/NC(=S)NC(C)C the results were ERK EGF block inactive.
O=C(NCc1cccc(CNC(=O)C(=O)NCC2CCCO2)c1)C(=O)NCC1CCCO1 (stereo not given) was read as ERK EGF block inactive.
`O=C(OCC1OC(OC(=O)c2cc(O)c(O)c(OC(=O)c3cc(O)c(O)c(O)c3)c2)[C@@H](OC(=O)c2cc(O)c(O)c(OC(=O)c3cc(O)c(O)c(O)c3)c2)C(OC(=O)c2cc(O)c(O)c(OC(=O)c3cc(O)c(O)c(O)c3)c2)C1OC(=O)c1cc(O)c(O)c(OC(=O)c2cc(O)c(O)c(O)c2)c1)c1cc(O)c(O)c(OC(=O)c2cc(O)c(O)c(O)c2)c1` (stereo not given in full) gave ERK EGF block 7.9µM.
`COc1ccc(N(CC(=O)NCCC2=CCCCC2)S(=O)(=O)c2ccccc2F)cc1` gave ERK EGF block inactive.
For CCOC(=O)CNC(=O)C(CC(N)=O)NC(=O)OC(C)(C)C (stereo not given) the results were ERK EGF block inactive.
`COc1cccc(-n2c(SCC(=O)N3CCCCC3)nc3c([nH]c4ccccc43)c2=O)c1` gave ERK EGF block inactive.
`O=C1CN(C(=O)COC(=O)CNC(=O)c2ccccc2)c2ccccc2N1` gave ERK EGF block inactive.
